# In all, about 48,000 compounds went through this assay and about 13,000 (27%) showed an effect of 50% or more. Some of the results follow.
# Test system: Wolbachia pipientis
# Assay: Anti-Wolbachia Cell-Based Screen
# Format: functional
# Parameters: scale not given: in the data most compounds retested in dose-response had high values
# Conditions: 5 µM
row,Compound,Percent Effect
1,Cc1cccc(-c2ncc(CNC(C)Cc3ncccc3C)cn2)c1 (centres undefined),-7.429%
2,CCS(=O)(=O)N1CCc2c(COC)cncc2C1,85.06%
3,CO[C@H]1COCCN(Cc2c[nH]c3ccccc23)C1,-3.317%
4,O=C(O)C(F)(F)F.O=C(O)[C@]12CCCN(C3CCOC3)C[C@H]1CN(c1ncccn1)C2 (some centres undefined),103.8%
5,O=S(=O)(NC[C@H]1C[C@@H]2CCN1C[C@@H]2CN1CCCC1)c1ccc(Cl)cc1,14.89%
6,COc1cccc(C2=CCN(CCN3CCCC3=O)CC2)c1,-10.09%
7,Cn1cc(N2C[C@@H]3CN(Cc4ccccn4)C[C@@H]3C2=O)cn1.O=C(O)C(F)(F)F.O=C(O)C(F)(F)F,-17.49%
8,COc1ccc(CC(=O)N2CCN(Cc3ccco3)C[C@@H]2C)cc1,137.5%
9,CCN(CCc1ccccc1)Cn1nc(C)c2c(C)onc2c1=O,9.974%
10,Cc1cc(CN2CC[C@H]3OCC[C@@]3(C(=O)NC(C)C)C2)no1.O=C(O)C(F)(F)F,2.849%
11,O=C(O)C(F)(F)F.O=C(O)C(F)(F)F.c1cncc(OC[C@]23COC[C@H]2CN(C2CCOCC2)C3)c1,108.8%
12,COc1cccc(CC(=O)N2CCCSCC2CN2CCCC2)c1 (centres undefined),23.31%
13,Cc1cc(CN2C[C@@H]3CN(C(=O)c4ccco4)CCO[C@@H]3C2)no1.O=C(O)C(F)(F)F,-7.73%
14,O=C(O)C(F)(F)F.c1ccc(NC[C@@H]2CCC[C@@H]3CN(Cc4cccnc4)C[C@@H]32)nc1,90.18%
15,NCC1(c2cccc(C(F)(F)F)c2)CCCC1,-13.69%
16,O=C(O)C(F)(F)F.O=C(O)C(F)(F)F.O=C(O)C(F)(F)F.c1ccc(CN2CCO[C@H]3[C@H](OCCN4CCCC4)CC[C@@H]32)nc1,-22.42%
17,COc1cc(C2SCC(=O)Nc3ccsc32)cc(OC)c1O (centres undefined),-0.1259%
18,CO[C@H]1CCN(c2ncc(F)cn2)[C@@H]2CN(Cc3ccco3)C[C@H]12.O=C(O)C(F)(F)F.O=C(O)C(F)(F)F,23.38%
19,CC(C)CN1C(=O)C2(CCCC2)NC1c1cccnc1 (centres undefined),-3.888%
20,Fc1cnc(N2CCO[C@H]3CN(CC4CCOC4)C[C@H]32)nc1 (some centres undefined),71.68%
21,c1ccc(CN2C[C@@H]3OCCN(c4cccnc4)[C@@H]3C2)nc1,-16.65%
22,O=S1(=O)C[C@@H]2[C@H](C1)N(Cc1ncc[nH]1)CCN2Cc1cccnc1,-2.711%
23,CO[C@H]1CCN(C2CCC2)[C@@H]2CN(Cc3ccncc3)C[C@H]12.O=C(O)C(F)(F)F.O=C(O)C(F)(F)F.O=C(O)C(F)(F)F,1.676%

row,Compound,Percent Effect
1,Cn1cc(C2SCC(=O)Nc3c2cnn3C(C)(C)C)cn1 (centres undefined),109.1%
2,O=C(Cc1ccncc1)N1C[C@H]2CC[C@@H]1CN(Cc1cccnc1)C2,-14.3%
3,COCCN1CCO[C@H]2CCN(C(=O)c3ccnnc3)CC[C@@H]21.O=C(O)C(F)(F)F,-6.928%
4,Cc1noc(C)c1CN1CCCC2(C1)CN(c1nncs1)CCO2 (centres undefined),-8.738%
5,CC(C)NC(=O)[C@H]1C[C@@H]2[C@@H](C1)OCCN2Cc1cccnc1.O=C(O)C(F)(F)F.O=C(O)C(F)(F)F,1.72%
6,CC(C)(C)c1cn(C[C@H]2CC3CCN2C[C@@H]3C(=O)N2CCOCC2)nn1 (some centres undefined),-7.534%
7,Cc1ccc(N2C[C@@H]3OCCN(Cc4c(C)noc4C)[C@@H]3C2)nn1,99.73%
8,Cc1nc(C)c(CC(=O)N2CCN(CC(C)C)CC2)c(=O)[nH]1,-15.6%
9,O=C1Nc2ccccc2CC12CCCN2Cc1cccnc1 (centres undefined),106.6%
10,Cc1cnc(N2CC[C@H]3[C@H](C[C@@H](CN(C)C)N3C)C2)nc1.O=C(O)C(F)(F)F.O=C(O)C(F)(F)F.O=C(O)C(F)(F)F,-11.75%
11,O=C(O)C(F)(F)F.c1cnc(NC[C@@H]2CCC[C@@H]3CN(Cc4cccnc4)C[C@@H]32)nc1,-1.894%
12,Cc1cc(NC2CC3(CCN(Cc4csc(C)n4)C3)C2)ncn1 (centres undefined),114%
13,CCc1cc(CNCc2ccccc2N(C)C2CCN(C)CC2)on1,10.76%
14,CN1C(Cn2cccn2)C[C@@H]2CN(Cc3cccnc3)CC[C@@H]21.O=C(O)C(F)(F)F.O=C(O)C(F)(F)F.O=C(O)C(F)(F)F.O=C(O)C(F)(F)F (some centres undefined),103.4%
15,Fc1cnc(N2CCO[C@H]3CN(CC4CCCCC4)C[C@H]32)nc1.O=C(O)C(F)(F)F,110%
16,Cc1cccc(CN2C[C@H]3CC[C@@H]2CN(Cc2[nH]cnc2C)C3)n1,-2.11%
17,C/C(=C\c1ccco1)CN(C)C(C)Cc1cc(C)ccn1 (centres undefined),32.02%
18,C[C@@H]1CN(C2CCOC2)C[C@]12CCN(c1cccnc1)C2=O.O=C(O)C(F)(F)F.O=C(O)C(F)(F)F (some centres undefined),8.884%
19,Cc1nn(C)c2nc(N3CCCCC3c3cccnc3)sc12 (centres undefined),116.8%
20,CC(C)CCN1C[C@@H]2OCCN(c3ncc(F)cn3)[C@@H]2C1.O=C(O)C(F)(F)F,92%
21,Cc1noc(C)c1CN1CCO[C@H]2CNC[C@H]21.Cl.Cl,-6.613%
22,COc1ccc2c(ccn2CCN)c1,-4.94%
23,CNC(=O)CN1CCO[C@H]2CN(CC3CC3)C[C@H]21.O=C(O)C(F)(F)F.O=C(O)C(F)(F)F,7.624%

row,Compound,Percent Effect
1,O=C(c1ccc[nH]1)N1CCCC2(CCCN2Cc2cccnc2)C1 (centres undefined),22.1%
2,CCc1ncc(CN(CCc2ccccc2)Cc2cccs2)cn1.O=C(O)CC(O)(CC(=O)O)C(=O)O,50.24%
3,Cc1ccc(N2C[C@@H]3CN(Cc4csc(C)n4)CCO[C@@H]3C2)nn1.O=C(O)C(F)(F)F.O=C(O)C(F)(F)F,2.819%
4,COCCN1CCC2(C1)CN(c1ncccn1)C2.O=C(O)C(F)(F)F,-10.62%
5,O=C(O)C(F)(F)F.O=C(O)C(F)(F)F.c1ccc(O[C@H]2CO[C@@]3(CCCN(Cc4nccs4)C3)C2)nc1,12.82%
6,CCn1cc(C2=CCN(CCCOc3ccccc3)CC2)cn1,20.1%
7,Cc1ncsc1CN1CC[C@H]2C[C@H](c3ccncn3)O[C@@H]2C1,-3.058%
8,Clc1cc(N2CCN3CCCCC3C2)nc2[nH]ccc12 (centres undefined),91.81%
9,O=C(O)C(F)(F)F.c1cc(CN2CC[C@@H]3CN(c4cnccn4)C[C@@H]3C2)ccn1,126.3%
10,O=S1(=O)NCC2(CCN(Cc3ccc(Cl)s3)C2)Oc2ncccc21 (centres undefined),120.8%
11,O=C(O)C(F)(F)F.O=C(O)C(F)(F)F.c1cncc(OC[C@]23COC[C@H]2CN(C2CCC2)C3)c1,103%
12,COc1cccc(C2SCC(=O)Nc3ccsc32)c1OC (centres undefined),-5.826%
13,CN1CCC(N2CCOC3(CCCC3)C2)C1=O (centres undefined),17.36%
14,O=C(O)C(F)(F)F.O=C(O)C(F)(F)F.c1ccc(CN2C[C@H]3CCC[C@@]3(COCC3CCOCC3)C2)nc1,5.827%
15,CN1CCN(C(=O)Cc2csc(-c3ccsc3)n2)C(c2ccccc2)C1 (centres undefined),-6.196%
16,O=C(c1ncccn1)N1C[C@@H]2CN(CC3CC3)CCO[C@@H]2C1,-1.954%
17,CCN1CCc2[nH]cnc2C12CCN(c1ccc(Cl)cn1)CC2,20.82%
18,CCc1ccc2ncn(Cc3ncc[nH]3)c(=O)c2c1,108.2%
19,c1cc(CN2CCOC3(CCCC3)C2)no1,-7.47%
20,CCC(O)Cn1cc(C2=CCN(Cc3ccc(OC)cc3)CC2)cn1 (centres undefined),-14.61%
21,O=C(O)C(F)(F)F.O=C(O)C(F)(F)F.O=C1CC2(CCN(Cc3ccncc3)C2)CN1c1cccc(F)c1 (centres undefined),10.56%
22,CNC(=O)[C@H]1C[C@@H]2CN(Cc3c(C)noc3C)C[C@@H]2N1C(C)=O.O=C(O)C(F)(F)F,-32.47%
23,Nc1cc(-c2cccc3c2CCNC3)ncn1,9.212%

row,Compound,Percent Effect
1,CCCc1nnc2sc(C3CCN(CC)CC3)nn12,103.4%
2,O=C1CSC(c2ccsc2)c2sccc2N1 (centres undefined),0.8024%
3,O=C(O)C(F)(F)F.O=C(O)C(F)(F)F.c1cncc(OC[C@]23COC[C@H]2CN(Cc2cccs2)C3)c1,-9.167%
4,CN1C(Cn2cccn2)C[C@@H]2CN(Cc3ccccn3)CC[C@@H]21.O=C(O)C(F)(F)F.O=C(O)C(F)(F)F.O=C(O)C(F)(F)F.O=C(O)C(F)(F)F (some centres undefined),100.1%
5,CCS(=O)(=O)N1CCc2c(CN3CCOCC3)cncc2C1.Cl.Cl,105.6%
6,CN(C)C(=O)[C@H]1CC[C@@H]2[C@@H](CCN2Cc2ccccn2)O1.O=C(O)C(F)(F)F.O=C(O)C(F)(F)F,1.437%
7,O=C(O)C(F)(F)F.O=C(O)C(F)(F)F.O=C(O)C(F)(F)F.c1ccc(CN2CC[C@H]3[C@H]2CCN3c2ncccn2)nc1,-2.728%
8,CC(C)CN1CCC2(CC(C(=O)NCc3cccnc3)=NO2)C1 (centres undefined),-7.517%
9,CC1C(=O)Nc2cccnc2N1S(=O)(=O)c1ccc(C#N)c(Cl)c1 (centres undefined),12.36%
10,CC(=O)N1CCC2(CC1)c1ncc(-c3cccnc3)n1CCN2C,84.46%
11,CCS(=O)(=O)NC[C@]12COC[C@H]1CN(Cc1ccncc1)C2.O=C(O)C(F)(F)F.O=C(O)C(F)(F)F,-4.372%
12,O=C(COc1ccc(F)cc1)N1CCCSCC1CN1CCOCC1 (centres undefined),-0.3394%
13,COc1ccc2ncn(Cc3ncc[nH]3)c(=O)c2c1,121%
14,COc1ccc(CC(=O)N2CCN(Cc3ccco3)C[C@H]2C)cc1OC,147.8%
15,Clc1cc(CN2CCCN3CCCC3C2)c2ncccc2c1 (centres undefined),-2.153%
16,O=C(O)C(F)(F)F.c1cnc(N2CCO[C@H]3CN(Cc4csnn4)C[C@H]32)nc1,-24.49%
17,Cc1cc(CN2C[C@@H]3COC[C@]3(CNC(=O)c3ccco3)C2)no1.O=C(O)C(F)(F)F,-9.998%
18,Cc1cc(CN2CC[C@]3(C[C@@H](OCC(=O)N(C)C)CO3)C2)no1.O=C(O)C(F)(F)F,25.8%
19,O=C(O)C(F)(F)F.c1cnc(N2C[C@H]3CCN(Cc4ccncc4)C[C@H]3C2)nc1,87.9%
20,Nc1ncccc1CN1C[C@H]2OC(=O)N(Cc3ccccn3)[C@H]2C1,0.5145%

# — ChEMBL document CHEMBL3988442, “University of Dundee, Small-Polar-MMV Screening Library” (2021)
